# 697 NFkB inh – lowers PMA/ionomycin-induced NF-kB signal in 697 B cells; inhibition, % at 4 µM; 697 B-cell NF-kB luciferase reporter, 16 h; AID 435022; hit rate 0.33% among 330,000; in the data active = inhibition above about 35%
# Beta cell apopt – beta cell apoptosis inhibition; INS-1E cytokine-induced death, ATP luminescence, 48 h; percent of positive-control rescue, neutral wells zero; protection from apoptosis, % (no concentration beside the values); hit rate 0.8% among 300,000; AID 435005;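 active = Every replicate reaches about 75%, or at least half do and their mean reaches it too, limit read from the data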;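 note: 0% = cytokine-treated negative control wells and 100% = positive control rescue; higher means more ATP so stronger rescue from cytokine killing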
# Mdm2 MdmX PPI – inhibitors of human Mdm2/MdmX interaction. O15151+Q00987. SaOS-2 split-luciferase Mdm2/MdmX complementation, luminescence. inhibition, % at 8 µM. hit rate 3% among 330,000. AID 485346;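 active = inhibition of at least 50% at 8 µM in the primary screen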
# Target sequence (O15151 whole entry, looked up): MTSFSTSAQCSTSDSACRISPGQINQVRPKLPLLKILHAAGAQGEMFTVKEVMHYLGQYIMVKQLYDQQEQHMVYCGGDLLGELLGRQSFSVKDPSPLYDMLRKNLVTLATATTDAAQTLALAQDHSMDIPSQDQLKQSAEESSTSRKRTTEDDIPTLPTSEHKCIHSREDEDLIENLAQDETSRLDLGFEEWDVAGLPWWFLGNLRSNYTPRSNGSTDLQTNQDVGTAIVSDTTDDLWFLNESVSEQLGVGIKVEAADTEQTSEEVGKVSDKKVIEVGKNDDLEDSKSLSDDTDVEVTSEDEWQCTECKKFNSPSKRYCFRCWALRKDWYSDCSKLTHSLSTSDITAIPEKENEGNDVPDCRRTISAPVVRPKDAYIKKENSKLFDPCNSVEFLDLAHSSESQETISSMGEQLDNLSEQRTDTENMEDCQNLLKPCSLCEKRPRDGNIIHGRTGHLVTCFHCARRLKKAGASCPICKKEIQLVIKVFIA
# Target sequence (Q00987 whole entry, looked up): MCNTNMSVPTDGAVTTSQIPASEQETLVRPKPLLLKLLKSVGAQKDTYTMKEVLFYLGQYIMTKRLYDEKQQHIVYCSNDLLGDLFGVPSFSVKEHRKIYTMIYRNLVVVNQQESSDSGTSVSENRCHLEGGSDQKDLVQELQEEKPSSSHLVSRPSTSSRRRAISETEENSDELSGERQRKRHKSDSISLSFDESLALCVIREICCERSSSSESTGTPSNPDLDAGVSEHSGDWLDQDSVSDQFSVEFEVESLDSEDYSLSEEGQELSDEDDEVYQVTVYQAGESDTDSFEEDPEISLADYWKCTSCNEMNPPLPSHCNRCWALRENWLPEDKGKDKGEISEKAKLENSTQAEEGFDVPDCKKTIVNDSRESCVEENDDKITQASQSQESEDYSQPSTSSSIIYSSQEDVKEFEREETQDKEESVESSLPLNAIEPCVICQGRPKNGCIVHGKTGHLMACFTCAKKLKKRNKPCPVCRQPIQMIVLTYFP
# Jurkat NFkB inh – lowers PMA/ionomycin-induced NF-kB signal in Jurkat cells | PMA/ionomycin-induced NF-kB luciferase reporter, luminescence | inhibition, % at 4 µM | hit rate 0.53% among 330,000 | AID 435003; in the data active = inhibition above about 50%
# Gli-Sufu block – blocks Gli-Sufu signaling in a luciferase reporter; Sufu-KO-LIGHT fibroblasts, Gli luciferase reporter luminescence; inhibition, % at 5 µM; hit rate 0.74% among 340,000; AID 588413;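 active = inhibition above about 55%, limit read from the data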;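 note: 0% = DMSO-treated cells and 100% = wells with medium but no cells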
# Mdm2-MdmX conf – human Mdm2/MdmX binding inhibition, confirmed. shares compounds with Mdm2 MdmX PPI. luminescent assay. inhibition, % at 8 µM. hit rate 55% among 10,000. AID 489028; in the data active = inhibition above about 40%
# Full FLuc ctr – full-length luciferase inhibition in Mdm2/MdmX counter-screen; hit rate 77% among 6,200; shares compounds with Mdm2 MdmX PPI; AID 504607; SaOS-2 full-length luciferase counterscreen, luminescence; inhibition, % at 8 µM;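 active = mean inhibition at 8 µM reaching about 37%, which flags the compound as non-specific, limit read from the data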;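 note: p53-null SaOS-2 cells with luciferase driven by a doxycycline-inducible promoter; compound on cells about two nights before reading with doxycycline added after day one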
# Starred values were filed as active, the others as inactive; . = not tested or not shown. Shown are actives, neighbours in structure and some others; about 4% of the full set was active somewhere.
SMILES,697 NFkB inh,Beta cell apopt,Mdm2 MdmX PPI,Jurkat NFkB inh,Gli-Sufu block,Mdm2-MdmX conf,Full FLuc ctr
CC(C)c1cc(C(=O)N2CCCC(Nc3ccc(F)cc3)C2)nc(N)n1 (centres undefined),-9.9,-7.6,24.9,7.2,-9.2,.,.
COc1ccc(OC)c(NC(=O)COC(=O)c2c3c(nc4ccccc24)CCCC3)c1,15.8,17.5,84.6*,8.3,2.5,63.3*,56.7*
O=C(Nc1ccc(N2CCOCC2)nc1)c1cccs1,-42.0,-7.9,-7.2,-51.8,-16.6,.,.
COc1ccc(N/N=C(/N=Nc2nc(C)cc(=O)[nH]2)c2ccccc2)cc1,-131.9,91.0*,53.8*,-15.1,-1.6,77.3*,30.7
Cc1ccc(CSC(Nc2ccc(F)cc2)=C(C#N)C#N)cc1,11.1,116.9*,91.2*,-14.0,47.7,92.3*,24.3
CN(CC1CCCO1)S(=O)(=O)c1ccc(C(=O)Nc2nc(-c3ccccn3)cs2)cc1 (centres undefined),-31.5,103.9*,88.8*,25.4,33.5,80.3*,27.4
COc1cccc(C(=O)c2sc(NC(C)C)nc2N)c1,-110.7,-30.2,75.6*,6.4,-12.0,43.8*,111.4*
CCCCCCOc1ccc(C(=O)NCCCn2ccnc2)cc1,-5.1,20.9,5.1,-15.8,-3.6,.,.
COc1cc(NC(=O)C2=C(N3CCOCC3)/C(=C\c3ccc(N(C)C)cc3)CCC2)cc(OC)c1OC,-79.2,17.1,59.9*,42.4,-1.9,47.4*,86.8*
CSCCC(NC(C)=O)C(=O)Oc1ccc2c3c(c(=O)oc2c1)CCCC3 (centres undefined),.,.,.,.,-2.0,.,.
O=C(/C=C/c1ccc(S(=O)(=O)N2CCOCC2)cc1)NCCc1ccc(C(F)(F)F)cc1,-10.7,5.1,20.3,7.2,15.6,.,.
CCN1C(=O)c2cccc3c(NS(=O)(=O)c4ccc(NC(C)=O)cc4)ccc1c23,29.5,-3.1,43.6,0.8,7.3,.,.
COCCCN=C1NN=C(c2cc(C)n(Cc3ccccc3Cl)c2C)CS1,7.4,0.5,78.7*,-8.0,36.7,76.5*,79.8*
Cc1cc(C)cc(NC(=O)c2cccc3c2C(=O)N(C2CCCCC2)C3)c1,-6.6,6.5,16.6,-0.3,-2.3,.,.
CC1(C)CC(=O)C2=C(C1)N1C(=C(C#N)C2c2ccccc2Cl)N=C(N)c2ccccc21 (centres undefined),20.1,9.3,43.3,6.7,-4.7,.,.
CCN1CCN(CCCNC(=O)c2ccc3c(c2)N(Cc2ccc(C)cc2)CCS3)CC1,0.1,5.3,51.0*,-0.1,27.8,6.0,.
CCOC(=O)C1=C(C)NC(C)=C(C(=O)OCC)C1c1ccccc1/C=C/C(=O)OC(C)(C)C,-1.2,39.0,71.6*,24.3,.,30.9,.
O=C(/C=C/c1ccc(Cl)cc1)NC(=S)Nc1ccc(N2CCOCC2)c(Cl)c1,-16.4,-2.0,86.4*,-5.6,-5.9,44.5*,91.5*
COc1cccc(CNC(=O)Cc2ccc(-c3ccccc3)cc2)c1,7.9,-0.2,66.6*,19.1,-1.1,58.9*,61.5*
N=c1ccn(Cc2ccc(Cl)cc2)cc1,-3.3,55.1,27.7,21.3,31.2,.,.
C=CCC[C@@H](Cc1ccc(F)cc1)C(=O)OC[C@@H](NC(=O)[C@@H](CC=C)CC(=O)N(CCO)Cc1ccccc1)c1ccccc1,4.7,1.2,88.0*,9.6,-7.4,9.2,.
Cc1cc(/C=N/n2c(COc3ccccc3)nc3ccccc3c2=O)c(O)c([N+](=O)[O-])c1,-55.0,55.2,58.6*,2.9,9.7,47.1*,39.6*
CCC(C)N(CCNC(=O)c1ccc2c(c1)NC(=O)c1ccccc1S2)C1CCCCC1 (centres undefined),7.2,2.4,66.9*,18.5,14.2,47.5*,55.8*
CC(C)c1ccc2c(c1)C(N1CCNCC1)Cc1ccc(F)cc1S2 (centres undefined),4.4,116.3*,61.8*,13.7,6.8,34.0,.
CC(C)=CCC/C(C)=C/CCC(C)NCCN1CCNCC1 (centres undefined),-4.8,6.8,26.7,-26.4,.,.,.
Cc1ccc(C)c(N2CCN(C(=O)Cn3ncc4c([nH]c5ccc(C)cc54)c3=O)CC2)c1,-4.6,0.9,52.1*,9.4,9.5,-4.0,.
COc1ccc(-c2noc(CNS(=O)(=O)c3ccc(NC(C)=O)cc3)n2)cc1,-17.9,-7.9,3.5,11.8,18.3,.,.
COc1cc(/C=N/N=C(N)N)ccc1OCc1ccc(Cl)cc1,-143.5,98.1*,100.5*,-4.6,51.8,49.9*,127.3*
